# From PubChem BioAssay AID624296 (National Center for Advancing Translational Sciences (NCATS), 2012)
# Screen size: about 350,000 compounds; about 9,900 (2.8%) were called active. Entries that show only a call come without a potency. Roughly 15% stayed inconclusive and do not appear here. Calls follow the shape of the dose curve; as a rule, active = well fitted activation curve with a large enough effect; inconclusive = small, poorly fitted or top-dose-only effect; inactive = no such curve, though single readings can be large or run the other way. The sample as a whole holds a higher share of actives than the screen did.
# Test: A quantitative high throughput screen for small molecules that induce DNA re-replication in MCF 10a normal breast cells. Also: nearly all actives have a fitted effect of over 50% in size.
# Conditions: MCF 10A DNA re-replication, Hoechst nuclear intensity, 48 h; series mostly up to 46.1 µM
# Potency is read from the fitted curve at half-maximal effect.
row,SMILES,Potency
1,Cc1cccc(C(=O)NCC(=O)OCC(=O)N2CC3(C)CC2CC(C)(C)C3)c1 (stereo not drawn),inactive
2,O=C(CN1CCCC1)Nc1sc2c(c1C(=O)Nc1ccccc1)CCCC2,inactive
3,CCCC(O)(CCC)C(=O)NN(C(=O)CCl)c1cccc(C)c1,14.6 µM (active)
4,COc1cc(/C=C/C(=O)OCC(=O)c2ccccc2)cc(OC)c1OC,inactive
5,Cc1ccc(SC(CC(=O)c2ccc(C(C)(C)C)cc2)C(=O)O)cc1 (stereo not drawn),7.31 µM (active)
6,S=C(Nc1ccccc1)Nc1ccc2ccccc2c1,inactive
7,COc1ccccc1C(=O)CSc1cccc[n+]1[O-],inactive
8,CC[C@]1(C(=O)OC)[C@H]2C(=O)N(C)C(=O)[C@H]2[C@H]2CN(C)C(=NCc3ccccc3)N21,inactive
9,COc1cc2c(-c3ccc4c(c3)OCO4)c(-c3ccsc3)oc(=O)c2cc1OC,inactive
10,O=c1ccc(S(=O)(=O)N2CCCC2)cn1Cc1nc(-c2ccccc2)no1,inactive
11,COc1ccc(CCC(=O)N2CCN(S(=O)(=O)c3ccc(OC)cc3)CC2)cc1,inactive
12,CC(=O)c1c(C)[nH]c(C(=O)OCC(=O)Nc2c(C)cccc2C)c1C,inactive
13,O=C1C(=O)N(c2ccccc2)C(c2ccccc2)C1c1ccccc1 (stereo not drawn),inactive
14,COc1ccc2[nH]c3c(c2c1)CCN1C(=O)C(CC(=O)NCCc2ccccn2)C[C@H](C(=O)N2CCOCC2)[C@@]31C (stereo partly drawn),inactive
15,CN(C(=O)COC(=O)c1cc(=O)[nH]c2ccccc12)C1CCCCC1,inactive
16,CC(C)(O)C(=O)NN(C(=O)c1ccccc1)c1cccc(Br)c1,inactive
17,CCOc1cccc(/C=C/c2ccc3ccccc3n2)c1OC(C)=O,23.1 µM (active)
18,CCCCC(=O)N/N=C(\C)CC(=O)Nc1cc(Cl)ccc1OC,inactive
19,O=C(NCc1cc(C(F)(F)F)cc(C(F)(F)F)c1)C1CC(c2cccc(F)c2)=NO1 (stereo not drawn),inactive
20,CN(C)c1ccc(-n2cccc2/C=C2/SC(=Nc3ccc(F)cc3)NC2=O)cc1,inactive
21,C[C@H](CO)N1C[C@H](C)[C@@H](CN(C)S(=O)(=O)c2ccc(F)cc2)Oc2ccc(NC(=O)CCC(F)(F)F)cc2C1=O,inactive

row,SMILES,Potency
1,Cc1ccc(NC(=S)NC(=O)c2ccc(-c3ccccc3)cc2)cc1,inactive
2,COC(=O)c1sc(-c2ccc(C(C)(C)C)cc2)cc1NC(=O)/C=C/C(=O)O,16.4 µM (active)
3,COc1ccccc1-c1sc2ccccc2c1C#CC1(O)CCCCC1,18.4 µM (active)
4,CCn1c(=O)cc(SCC(=O)NCCC2=CCCCC2)c2ccccc21,inactive
5,O=C(c1cn(-c2ccccc2)nc1-c1cccnc1)N1CCN(S(=O)(=O)c2ccccc2F)CC1,inactive
6,O=C(NNC(=O)c1ccc(-n2cncn2)c([N+](=O)[O-])c1)c1ccccc1,inactive
7,CCc1nnc(NC(=O)c2cc(S(=O)(=O)N3CCN(CC)CC3)ccc2Cl)s1,inactive
8,CCC(C)c1ccc(NC(=O)COC(=O)C2CCCC2)cc1 (stereo not drawn),inactive
9,COc1cc(/C=N/Nc2ccc(C)cc2)cc(Br)c1O,25.9 µM (active)
10,O=C(CCNC(=O)c1ccccc1)Nc1nc2ccccc2s1,inactive
11,CC1CCN(C(=S)c2cccc(O)c2)CC1,1.46 µM (active)
12,CCN1CCN(c2cc3nc(C)n(Cc4ccccc4)c(=O)c3cc2NC(=O)c2ccccc2F)CC1,18.4 µM (active)
13,COc1ccccc1C(=O)NCC(=O)OCC(=O)Nc1nnc(-c2ccccc2)o1,inactive
14,COC(=O)c1ccc(COc2ccc(/C=C/C(=O)c3ccc(OC)c(CSCC(=O)O)c3)cc2OC)cc1,2.91 µM (active)
15,C#CCOCCOCCOCCNc1nc(N2CCN(C(=O)Cn3cc(CCCCN)nn3)CC2)nc(N2CCN(C(=O)[C@H](CCCCN)n3cc(CCC(=O)O)nn3)CC2)n1,inactive
16,CSCCC(NC(=O)c1ccccc1)C(=O)N1CCCCCCC1 (stereo not drawn),inactive
17,CN(C)CCCNC(=O)/C=C/c1ccc(OCc2c(F)cccc2Cl)cc1,23.1 µM (active)
18,O=C(Nc1cc(-c2ccccc2)nn1-c1ccccc1F)c1ccc([N+](=O)[O-])cc1,inactive
19,CCSc1nc2sc3c(c2c(=O)n1-c1ccc(C)cc1)CCN(C)C3,18.4 µM (active)
20,CC(=O)Nc1ccc(/C=N/Nc2ccc(C(=O)c3c(C)cc4ccccn34)cc2[N+](=O)[O-])cc1,inactive
21,COc1cccc(NC(=O)CN(C)C(=O)/C=C/c2cc(OC)ccc2OC)c1,inactive

row,SMILES,Potency
1,CC(=O)Nc1ccc(NC(=O)CN2CCCC(C)C2)c(Cl)c1 (stereo not drawn),inactive
2,COc1cc(NS(=O)(=O)c2ccc3ccccc3c2)c2ncccc2c1,5.17 µM (active)
3,Cc1ccc2c(N)c(C(=O)c3ccccc3)sc2n1,inactive
4,O=Cc1c(N2CCN(c3cccc(Cl)c3)CC2)nc2ccccn2c1=O,inactive
5,CN1CCOC1c1ccc(C2OCCN2C)cc1 (stereo not drawn),inactive
6,CCc1sc(C(=O)N2CCN(CC(=O)Nc3cccc(F)c3)CC2)cc1C,inactive
7,CCN(CC)c1ccc(NC(=O)c2ccc(=O)[nH]c2)cc1S(=O)(=O)Nc1ccc(OC)cc1,inactive
8,OCc1ccc(-c2ccccc2)c(-c2ccccc2)c1,23.1 µM (active)
9,O=C(N/N=C/c1cccnc1)c1cc2ccccc2cc1O,inactive
10,CC1(C(=O)OCC(=O)Nc2ncc(Cl)cc2Cl)CC1(Cl)Cl (stereo not drawn),inactive
11,O=C(CCc1ccccc1Cl)Nc1ccc(S(=O)(=O)Nc2nccs2)cc1,inactive
12,COc1ccc(C2=NN(C(=O)c3ccccc3C(=O)O)C(c3ccccc3O)C2)cc1 (stereo not drawn),inactive
13,CSc1ccc(/C=N/NC(=O)c2cccc(Cl)c2)cc1,inactive
14,CNC(=S)NNC(=O)c1oc2nc(-c3ccccc3)cc(-c3ccco3)c2c1N,inactive
15,CC(CN1CCOCC1)OC(=O)c1ccc(Cl)cc1Cl (stereo not drawn),inactive
16,O=C(CS(=O)(=O)c1cn(Cc2cccc(F)c2)c2ccccc12)N1CCCCC1,inactive
17,Cc1ccccc1OCC(O)CN1CCN(c2ccccn2)CC1 (stereo not drawn),inactive
18,COC(=O)c1cc(NC(=O)Cc2ccccc2[N+](=O)[O-])ccc1Cl,inactive
19,COC(=O)C1=C(C)N(Cc2ccccc2)C(=NCCCOC(C)C)N[C@H]1c1ccccc1,inactive
20,O=C(NCc1cccnc1)c1cn(-c2ccccc2)nc1-c1cccs1,inactive
21,COC(=O)C1=C(C)OC(N)=C(C#N)C1c1cc(OC)ccc1OC (stereo not drawn),inactive
